According to PubChem BioAssay (NCI):
About 83,000 compounds went through this panel and 20% of them were active in at least one assay; those are over-represented in the sample as a whole.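 Single-concentration screen, 48 h exposure, 96-well plates. Endpoint: percent growth. Below 10 = active.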 Values without a mark were called inactive. Activity calls are given as the source filed them.

What was measured:
Assay in all cases: NCI-60 one-dose screen, 48 h (100 = growth as untreated, 0 = no growth, -100 = all killed)
Conditions in all cases: 10 µM unless noted
SK-MEL-2 melanoma = test system: SK-MEL-2 melanoma
EKVX NSCLC = test system: EKVX NSCLC
SN12C renal = test system: SN12C renal
UO-31 renal = test system: UO-31 renal
TK-10 renal = test system: TK-10 renal
ACHN renal = test system: ACHN renal
A498 renal = test system: A498 renal
CCRF-CEM leukemia = test system: CCRF-CEM leukemia
MOLT-4 leukemia = test system: MOLT-4 leukemia
SR leukemia = test system: SR leukemia

| SMILES | growth (SK-MEL-2 melanoma) | growth (EKVX NSCLC) | growth (SN12C renal) | growth (UO-31 renal) | growth (TK-10 renal) | growth (ACHN renal) | growth (A498 renal) | growth (CCRF-CEM leukemia) | growth (MOLT-4 leukemia) | growth (SR leukemia) |
| --- | --- | --- | --- | --- | --- | --- | --- | --- | --- | --- |
| Nc1ccccc1NS(=O)(=O)c1ccc(Cl)cc1 | 93.7% | 98.4% | 103% | 83.9% | 90.8% | 94.8% | 81.5% | 96.6% | 97.1% | 89.6% |
| CCCCOc1nc2ccc(C)cc2cc1/C=C/C(=O)/C=C/c1ccc2c(c1)OCO2 | 69.6% | 102% | 89.2% | 75% | 113% | 103% | 106% | 75.9% | 81.5% | 42.9% |
| CCCn1c(N)c(C(N)=O)sc1=S | 93.3% | 116% | 93.8% | 79.2% | 130% | 93.9% | 98.5% | 108% | 97% | 66.6% |
| CC1CCCN(CCCCCOc2ccc3oc4ccccc4c(=O)c3c2)C1 (stereo not given) | 82.3% | 84% | 64.3% | 61.2% | 82.3% | 98.9% | 75.9% | 70.9% | 49% | 36.4% |
| Nc1ccc(C(=O)Nc2cccc(C(=O)Nc3ccc4c(O)c(N=Nc5ccc(N=Nc6ccc(S(=O)(=O)O)cc6)cc5)c(S(=O)(=O)O)cc4c3)c2)cc1 | 97.5% | 105% | 101% | 88.4% | 97.1% | 106% | 107% | 98.5% | 92.1% | 92.2% |
| COC(=O)/C=C1\SC(=Nc2ccc(F)cc2)N(CCc2c[nH]c3ccccc23)C1=O | 102% | 92.6% | 103% | 81% | 106% | 103% | 110% | 68.2% | 76.4% | 85.5% |
| COc1ccc(-n2nc(C(=O)NCC(=O)O)nc2-c2ccccc2)cc1 | 99.8% | 108% | 105% | 87.5% | 94.1% | 108% | 113% | 102% | 100% | 102% |
| C#C[C@@]1(O)[C@@H](CO)O[C@@H](n2cc(Cl)c3c(N)ccnc32)[C@@H]1O | 76.9% | 89.7% | 78.8% | 72.2% | 122% | 64.8% | 87.7% | 58.4% | 45.6% | 68.9% |
| CCOC(=O)c1c(C(F)(F)F)n([O-])c2ccc(Cl)cc2[n+]1=O | -57.2% (active) | -8.8% (active) | -21.4% (active) | -44.3% (active) | -92.7% (active) | -97.8% (active) | -76.4% (active) | -45.7% (active) | -48.5% (active) | -33.6% (active) |
| CC(=O)[C@@H]1CC[C@]2(C(=O)O)CC[C@]3(C)[C@H](CC[C@@H]4[C@@]5(C)Cc6c([nH]c7ccccc67)C(C)(C)[C@@H]5CC[C@]43C)[C@@H]12 | 79.5% | 42.3% | 69.3% | 48.6% | 63.6% | 46.5% | 61.7% | 62.9% | 49.6% | 73.5% |
| Cc1nc(C)c(C)nc1C | 97.9% | 109% | 101% | 93.4% | 95.7% | 114% | 102% | 89.5% | 99.8% | 108% |
| COc1cc(-c2csc(NC(=O)Nc3cc(Cl)cc(Cl)c3)n2)cc(OC)c1OC | 75.2% | 1.71% (active) | -84% (active) | -66% (active) | -68.9% (active) | -33% (active) | -25.9% (active) | 13.5% | 16.3% | -4.59% (active) |
